Tests used:
Experiment in all cases: log2 ratio of Biotin-Ahx-Ub-VS probe labelling (fragment/DMSO); higher = less target engagement (more negative = stronger competition), active = hit call of the paper (q ≤ 0.05, log2 ratio ≤ -1)
Conditions in all cases: compound concentration: 200 uM; treatment time: 3 h
OTUD6B = target: T1, OTUD6B (UniProt Q8N6M0)
T1 sequence (whole entry): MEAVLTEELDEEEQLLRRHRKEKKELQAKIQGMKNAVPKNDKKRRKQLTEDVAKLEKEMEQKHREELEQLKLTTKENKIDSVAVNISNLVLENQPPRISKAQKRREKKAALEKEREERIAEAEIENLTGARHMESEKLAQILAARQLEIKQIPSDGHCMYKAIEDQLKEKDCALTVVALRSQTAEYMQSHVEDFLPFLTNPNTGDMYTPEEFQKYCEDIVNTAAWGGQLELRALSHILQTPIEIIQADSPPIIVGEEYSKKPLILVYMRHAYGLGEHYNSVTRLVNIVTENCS
Method in brief: (§1)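 Average log2 ratios of fragment over vehicle were obtained by unpaired t-test from global-median-normalised Spectronaut label-free quantities. Proteins with ≥2 unique peptides were included. HEK293T lysate (495 µg per sample) was treated in triplicate with fragment at 200 µM or vehicle for 3 h, then with Biotin-Ahx-Ub-VS at 0.5 µM final for 1 h, and labelled DUBs were NeutrAvidin-enriched and run by diaPASEF LC-MS/MS.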

OTUD7B = target: T2, OTUD7B (UniProt Q6GQQ9)
T2 sequence (whole entry): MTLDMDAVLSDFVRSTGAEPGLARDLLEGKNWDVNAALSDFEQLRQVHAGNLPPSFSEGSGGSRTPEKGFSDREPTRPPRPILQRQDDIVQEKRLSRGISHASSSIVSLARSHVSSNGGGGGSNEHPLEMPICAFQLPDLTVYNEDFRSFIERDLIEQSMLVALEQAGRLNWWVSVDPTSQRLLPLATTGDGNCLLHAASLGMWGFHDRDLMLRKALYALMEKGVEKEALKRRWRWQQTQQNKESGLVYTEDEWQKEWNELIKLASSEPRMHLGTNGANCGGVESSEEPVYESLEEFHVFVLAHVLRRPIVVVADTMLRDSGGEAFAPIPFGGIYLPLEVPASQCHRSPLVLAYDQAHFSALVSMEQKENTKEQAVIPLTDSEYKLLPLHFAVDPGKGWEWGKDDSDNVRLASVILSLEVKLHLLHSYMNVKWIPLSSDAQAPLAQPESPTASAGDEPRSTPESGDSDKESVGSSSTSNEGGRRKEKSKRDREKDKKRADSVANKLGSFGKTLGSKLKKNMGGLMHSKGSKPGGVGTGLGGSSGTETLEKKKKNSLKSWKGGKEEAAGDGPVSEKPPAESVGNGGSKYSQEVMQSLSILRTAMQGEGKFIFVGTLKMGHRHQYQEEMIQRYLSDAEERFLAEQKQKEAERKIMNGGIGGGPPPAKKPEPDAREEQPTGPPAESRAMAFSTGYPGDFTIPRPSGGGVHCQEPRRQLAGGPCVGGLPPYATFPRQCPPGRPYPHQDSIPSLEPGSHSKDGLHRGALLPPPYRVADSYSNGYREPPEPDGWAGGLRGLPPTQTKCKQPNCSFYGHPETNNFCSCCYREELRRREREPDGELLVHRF
Method in brief: as §1

PRPF8 = PRPF8 (UniProt Q6P2Q9)
Method in brief: as §1

PSMD7 = target: T3, PSMD7 (UniProt P51665)
T3 sequence (whole entry): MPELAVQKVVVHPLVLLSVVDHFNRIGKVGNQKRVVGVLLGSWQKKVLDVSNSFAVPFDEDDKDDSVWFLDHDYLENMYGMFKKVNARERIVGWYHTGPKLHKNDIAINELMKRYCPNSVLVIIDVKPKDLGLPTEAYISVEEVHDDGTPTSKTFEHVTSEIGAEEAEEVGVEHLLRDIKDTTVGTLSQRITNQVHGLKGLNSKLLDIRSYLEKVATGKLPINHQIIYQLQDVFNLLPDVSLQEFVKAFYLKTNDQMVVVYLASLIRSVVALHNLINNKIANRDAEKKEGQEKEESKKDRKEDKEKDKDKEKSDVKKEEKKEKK
Method in brief: as §1

UCHL1 = UCHL1 (UniProt P09936)
Method in brief: as §1

UCHL3 = target: T4, UCHL3 (UniProt P15374)
T4 sequence (whole entry): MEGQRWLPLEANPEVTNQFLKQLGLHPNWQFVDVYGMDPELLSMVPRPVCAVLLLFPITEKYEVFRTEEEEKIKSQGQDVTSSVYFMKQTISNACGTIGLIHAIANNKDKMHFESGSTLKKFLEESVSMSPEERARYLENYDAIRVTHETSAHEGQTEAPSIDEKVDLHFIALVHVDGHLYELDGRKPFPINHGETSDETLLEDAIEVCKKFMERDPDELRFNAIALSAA
Method in brief: as §1

UCHL5 = target: T5, UCHL5 (UniProt Q9Y5K5)
T5 sequence (whole entry): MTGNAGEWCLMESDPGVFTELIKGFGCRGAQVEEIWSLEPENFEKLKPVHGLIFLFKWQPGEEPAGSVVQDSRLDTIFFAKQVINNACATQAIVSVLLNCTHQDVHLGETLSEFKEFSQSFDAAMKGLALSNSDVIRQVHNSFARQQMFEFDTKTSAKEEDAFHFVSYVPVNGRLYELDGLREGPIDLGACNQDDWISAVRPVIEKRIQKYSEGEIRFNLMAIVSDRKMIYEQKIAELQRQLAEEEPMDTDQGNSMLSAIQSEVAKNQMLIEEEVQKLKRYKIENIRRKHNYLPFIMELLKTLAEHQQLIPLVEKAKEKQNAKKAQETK
Method in brief: as §1

USP10 = USP10 (UniProt Q14694)
Method in brief: as §1

USP15 = target: T6, USP15 (UniProt Q9Y4E8)
T6 sequence (whole entry): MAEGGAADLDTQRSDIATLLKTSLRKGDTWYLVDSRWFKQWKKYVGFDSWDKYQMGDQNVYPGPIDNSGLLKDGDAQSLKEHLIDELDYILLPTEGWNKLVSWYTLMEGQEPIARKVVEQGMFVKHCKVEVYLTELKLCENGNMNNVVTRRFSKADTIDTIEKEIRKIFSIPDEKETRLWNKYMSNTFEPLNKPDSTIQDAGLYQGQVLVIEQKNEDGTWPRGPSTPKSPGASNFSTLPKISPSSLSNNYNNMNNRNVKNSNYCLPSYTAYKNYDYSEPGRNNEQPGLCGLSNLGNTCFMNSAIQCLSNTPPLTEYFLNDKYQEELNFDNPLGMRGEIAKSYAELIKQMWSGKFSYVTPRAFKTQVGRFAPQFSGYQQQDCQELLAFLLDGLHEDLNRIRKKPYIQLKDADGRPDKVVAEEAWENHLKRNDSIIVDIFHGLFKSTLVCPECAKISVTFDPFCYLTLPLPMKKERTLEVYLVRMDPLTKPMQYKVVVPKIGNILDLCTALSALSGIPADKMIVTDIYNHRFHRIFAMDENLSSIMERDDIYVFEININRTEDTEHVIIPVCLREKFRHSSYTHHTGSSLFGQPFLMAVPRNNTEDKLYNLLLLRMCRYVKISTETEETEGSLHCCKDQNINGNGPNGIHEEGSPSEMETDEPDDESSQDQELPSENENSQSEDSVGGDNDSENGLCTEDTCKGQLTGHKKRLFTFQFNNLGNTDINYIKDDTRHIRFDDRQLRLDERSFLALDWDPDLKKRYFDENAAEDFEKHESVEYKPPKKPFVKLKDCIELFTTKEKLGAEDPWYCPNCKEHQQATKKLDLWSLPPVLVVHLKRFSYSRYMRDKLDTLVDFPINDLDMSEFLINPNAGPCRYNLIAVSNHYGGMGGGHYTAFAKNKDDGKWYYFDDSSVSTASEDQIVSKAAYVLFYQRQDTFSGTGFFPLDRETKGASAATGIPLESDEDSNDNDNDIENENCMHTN
Method in brief: as §1

USP16 = USP16 (UniProt Q9Y5T5)
Method in brief: as §1

Measured: log2 ratio of Biotin-Ahx-Ub-VS probe labelling

Sequence of UCHL1 (P09936 whole entry, looked up): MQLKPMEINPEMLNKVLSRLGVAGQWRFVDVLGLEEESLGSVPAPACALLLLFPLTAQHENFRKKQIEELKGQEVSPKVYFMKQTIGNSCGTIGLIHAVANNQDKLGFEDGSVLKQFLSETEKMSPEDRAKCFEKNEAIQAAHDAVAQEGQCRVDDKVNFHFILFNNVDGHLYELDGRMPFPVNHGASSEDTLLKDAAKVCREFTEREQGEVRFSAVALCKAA
Sequence of USP16 (Q9Y5T5 whole entry, looked up): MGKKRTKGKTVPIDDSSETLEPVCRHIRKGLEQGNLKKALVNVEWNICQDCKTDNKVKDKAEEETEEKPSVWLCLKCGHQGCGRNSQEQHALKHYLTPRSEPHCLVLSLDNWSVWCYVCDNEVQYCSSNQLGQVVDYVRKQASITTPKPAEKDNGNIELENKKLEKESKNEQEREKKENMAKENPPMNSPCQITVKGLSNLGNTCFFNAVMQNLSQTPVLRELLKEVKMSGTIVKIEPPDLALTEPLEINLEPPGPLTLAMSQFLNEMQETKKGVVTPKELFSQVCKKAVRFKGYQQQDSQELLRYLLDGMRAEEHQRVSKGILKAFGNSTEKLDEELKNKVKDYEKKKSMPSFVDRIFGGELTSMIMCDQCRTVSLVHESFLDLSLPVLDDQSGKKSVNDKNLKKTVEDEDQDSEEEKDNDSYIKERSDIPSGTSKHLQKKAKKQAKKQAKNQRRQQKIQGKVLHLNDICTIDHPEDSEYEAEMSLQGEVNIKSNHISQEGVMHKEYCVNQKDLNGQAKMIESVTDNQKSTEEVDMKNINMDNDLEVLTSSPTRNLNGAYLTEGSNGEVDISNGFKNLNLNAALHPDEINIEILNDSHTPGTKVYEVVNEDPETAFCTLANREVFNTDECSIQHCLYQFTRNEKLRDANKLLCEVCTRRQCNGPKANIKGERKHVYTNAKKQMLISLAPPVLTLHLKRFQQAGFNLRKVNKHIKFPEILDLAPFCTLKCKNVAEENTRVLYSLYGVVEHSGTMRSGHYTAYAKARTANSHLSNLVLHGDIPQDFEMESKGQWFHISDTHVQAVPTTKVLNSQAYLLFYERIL
Sequence of USP10 (Q14694 whole entry): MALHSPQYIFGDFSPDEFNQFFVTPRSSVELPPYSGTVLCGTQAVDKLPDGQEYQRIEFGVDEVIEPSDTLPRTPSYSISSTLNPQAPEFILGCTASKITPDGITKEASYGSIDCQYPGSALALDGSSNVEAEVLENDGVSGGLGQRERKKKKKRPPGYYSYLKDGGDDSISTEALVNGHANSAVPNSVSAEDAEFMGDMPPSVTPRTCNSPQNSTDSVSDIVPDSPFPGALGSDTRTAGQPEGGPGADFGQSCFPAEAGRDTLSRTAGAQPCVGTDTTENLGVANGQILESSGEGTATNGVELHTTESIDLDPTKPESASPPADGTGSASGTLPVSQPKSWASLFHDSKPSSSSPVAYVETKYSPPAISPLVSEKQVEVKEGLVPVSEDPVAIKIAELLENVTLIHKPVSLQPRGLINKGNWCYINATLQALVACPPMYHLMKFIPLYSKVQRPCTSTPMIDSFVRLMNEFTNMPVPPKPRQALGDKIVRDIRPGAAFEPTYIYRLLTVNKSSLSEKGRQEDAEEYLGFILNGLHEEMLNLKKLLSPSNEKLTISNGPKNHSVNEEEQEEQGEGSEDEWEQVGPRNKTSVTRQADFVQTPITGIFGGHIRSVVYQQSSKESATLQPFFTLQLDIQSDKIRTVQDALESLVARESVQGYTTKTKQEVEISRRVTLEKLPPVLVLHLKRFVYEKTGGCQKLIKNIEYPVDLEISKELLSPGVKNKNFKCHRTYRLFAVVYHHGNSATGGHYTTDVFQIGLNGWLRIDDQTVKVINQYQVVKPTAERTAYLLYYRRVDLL

COc1ccccc1C(C)NC(=O)CCl (stereo not given)
active: UCHL1 -1.47 | UCHL3 -1.18
inactive: OTUD6B -0.401 | OTUD7B -0.997 | PRPF8 -0.14 | PSMD7 -0.451 | UCHL5 -0.318 | USP10 -0.0811 | USP15 -0.251 | USP16 -0.386

From the supplement of paper PMC11732987, “Enantioselective OTUD7B fragment discovery through chemoproteomics screening and high-throughput optimisation” (Communications Chemistry, 2025)
